Experiment [1] is described as follows: antimalarial activity against Dd2 strain (AID 2302;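 active means growth inhibition above 50% at the single 2 µM test dose, taken to imply half-maximal potency below 2 µM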;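 further: 0% = DMSO untreated growth and 100% = chloroquine plus artemisinin killed control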). Particulars: P. falciparum Dd2 in RBCs, LDH growth readout, 72 h; at 2 µM; hits give high values.
The nature of experiment [2]: human hepatoma cell viability loss – ATP luminescence, cytotoxicity control for P. falciparum antimalarial project, primary screen (AID 2303;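 active means inhibition above 50%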;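 further: 0% = DMSO wells and 100% = digitonin-killed cells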). Particulars: HepG2 viability, 24-48 h, at 10 µM, hits give high values.
Experiment [3] deals with L-lactate dehydrogenase (Plasmodium falciparum (isolate CDC / Honduras)) (UniProt Q27743). Nature of the experiment: PfLDH activity inhibition – cell lysate, 3D7 strain, counter-screen for P. falciparum growth inhibition project (AID 2304).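 Further: 0% = vehicle and 100% = reference inhibitor.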 Particulars: P. falciparum 3D7 crude extract, LDH APAD/NBT absorbance; at 2 µM; hits give high values. In general terms: The purpose of a counterscreen is to sort out artefacts and off-target activity.

A short description of experiment [4]: inhibition of 3D7 malaria parasite growth – strain 3D7 (AID 2306).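 Further: 0% = DMSO wells and 100% = chloroquine plus artemisinin control wells.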 Particulars: P. falciparum 3D7 erythrocytic growth, LDH absorbance, 72 h; at 2 µM; hits give high values.
Experiment [5] concerns the target Calcium-dependent protein kinase 1 (Plasmodium falciparum (isolate 3D7)) (UniProt P62344). Nature of the experiment: PfCDPK1 kinase inhibitors, biochemical, TCAMS library (AID 1159585; cut-off not given, nearly all actives have IC50 up to about 0.98 µM;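 further: inhibitors leave more ATP so luminescence rises with inhibition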). Particulars: recombinant PfCDPK1, Kinase-Glo ATP depletion luminescence.
The target of experiment [6] is Plasmodium falciparum protein kinase 6 (PK6, PF3D7_1337100) (UniProt Q8IDW1). Kind of experiment: PfPK6 kinase inhibitors, biochemical, TCAMS library (AID 1159586). Particulars: recombinant PfPK6, Kinase-Glo ATP depletion luminescence. Background: In Kinase-Glo more light means more ATP remaining.
Experiment [7] deals with Protein kinase 7 (PK7), Plasmodium falciparum 3D7 (PF3D7_0213400) (UniProt Q7YTF7). Nature of the experiment: inhibition of Plasmodium PK7 catalytic activity – biochemical, TCAMS antimalarial set, Kinase-Glo luminescence (AID 1159587). Particulars: recombinant PfPK7, Kinase-Glo ATP depletion luminescence.
Experiment [8] addresses Calcium-dependent protein kinase 4 (Plasmodium falciparum (isolate 3D7)) (UniProt Q8IBS5). Kind of experiment: PfCDPK4 kinase inhibitors, biochemical, TCAMS library (AID 1159588; cut-off not given, nearly all actives have IC50 up to about 0.91 µM). Particulars: recombinant PfCDPK4, Kinase-Glo ATP depletion luminescence.

A number with no mark means an inactive call. For part of these data: Measured potencies and affinities stand elsewhere. Active and inactive are the calls of the source. Unless noted, how the calls were made is not given here.

Chain of Plasmodium falciparum protein kinase 6 (PK6, PF3D7_1337100) (Q8IDW1 1-305): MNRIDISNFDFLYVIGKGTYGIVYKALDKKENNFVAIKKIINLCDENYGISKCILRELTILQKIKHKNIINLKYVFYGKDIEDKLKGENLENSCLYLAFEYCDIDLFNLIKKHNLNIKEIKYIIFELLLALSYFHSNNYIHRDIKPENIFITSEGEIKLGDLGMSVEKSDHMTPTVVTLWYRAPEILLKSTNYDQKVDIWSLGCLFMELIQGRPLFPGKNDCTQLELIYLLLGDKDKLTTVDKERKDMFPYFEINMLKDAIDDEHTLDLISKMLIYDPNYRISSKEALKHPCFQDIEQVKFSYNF
Chain of Calcium-dependent protein kinase 4 (Plasmodium falciparum (isolate 3D7)) (Q8IBS5 whole entry, looked up): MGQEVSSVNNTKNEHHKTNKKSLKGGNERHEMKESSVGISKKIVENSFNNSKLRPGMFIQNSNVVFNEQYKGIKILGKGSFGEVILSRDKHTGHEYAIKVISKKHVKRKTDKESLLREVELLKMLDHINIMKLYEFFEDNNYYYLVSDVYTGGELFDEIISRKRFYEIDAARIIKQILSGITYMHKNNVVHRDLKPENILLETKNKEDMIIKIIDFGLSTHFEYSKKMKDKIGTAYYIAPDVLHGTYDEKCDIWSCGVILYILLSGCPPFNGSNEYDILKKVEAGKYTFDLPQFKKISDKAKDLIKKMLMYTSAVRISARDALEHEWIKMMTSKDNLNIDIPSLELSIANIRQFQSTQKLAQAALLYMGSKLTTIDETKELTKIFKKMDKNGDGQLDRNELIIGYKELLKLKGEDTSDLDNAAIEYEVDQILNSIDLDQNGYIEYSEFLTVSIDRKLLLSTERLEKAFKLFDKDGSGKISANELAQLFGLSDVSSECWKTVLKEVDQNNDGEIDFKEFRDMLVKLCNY
Chain of Protein kinase 7 (PK7), Plasmodium falciparum 3D7 (PF3D7_0213400) (Q7YTF7 1-343): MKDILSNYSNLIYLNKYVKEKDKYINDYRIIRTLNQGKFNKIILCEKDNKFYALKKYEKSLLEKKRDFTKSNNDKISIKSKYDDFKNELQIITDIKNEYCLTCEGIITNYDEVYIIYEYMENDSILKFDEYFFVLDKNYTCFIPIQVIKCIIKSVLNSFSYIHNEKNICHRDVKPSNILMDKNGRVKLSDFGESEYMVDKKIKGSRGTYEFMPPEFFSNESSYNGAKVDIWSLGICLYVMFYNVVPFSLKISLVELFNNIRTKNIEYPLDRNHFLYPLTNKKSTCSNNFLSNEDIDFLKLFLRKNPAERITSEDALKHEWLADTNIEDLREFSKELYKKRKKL
Chain of L-lactate dehydrogenase (Plasmodium falciparum (isolate CDC / Honduras)) (Q27743 whole entry, looked up): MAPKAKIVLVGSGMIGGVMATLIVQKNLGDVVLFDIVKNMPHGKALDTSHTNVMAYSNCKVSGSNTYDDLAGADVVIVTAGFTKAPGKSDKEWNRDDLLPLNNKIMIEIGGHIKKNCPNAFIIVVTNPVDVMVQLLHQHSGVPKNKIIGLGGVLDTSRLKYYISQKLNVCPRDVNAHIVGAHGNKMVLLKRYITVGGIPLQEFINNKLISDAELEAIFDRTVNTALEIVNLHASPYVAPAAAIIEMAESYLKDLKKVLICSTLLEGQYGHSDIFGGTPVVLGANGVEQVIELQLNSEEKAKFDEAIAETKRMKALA
Chain of Calcium-dependent protein kinase 1 (Plasmodium falciparum (isolate 3D7)) (P62344 whole entry, looked up): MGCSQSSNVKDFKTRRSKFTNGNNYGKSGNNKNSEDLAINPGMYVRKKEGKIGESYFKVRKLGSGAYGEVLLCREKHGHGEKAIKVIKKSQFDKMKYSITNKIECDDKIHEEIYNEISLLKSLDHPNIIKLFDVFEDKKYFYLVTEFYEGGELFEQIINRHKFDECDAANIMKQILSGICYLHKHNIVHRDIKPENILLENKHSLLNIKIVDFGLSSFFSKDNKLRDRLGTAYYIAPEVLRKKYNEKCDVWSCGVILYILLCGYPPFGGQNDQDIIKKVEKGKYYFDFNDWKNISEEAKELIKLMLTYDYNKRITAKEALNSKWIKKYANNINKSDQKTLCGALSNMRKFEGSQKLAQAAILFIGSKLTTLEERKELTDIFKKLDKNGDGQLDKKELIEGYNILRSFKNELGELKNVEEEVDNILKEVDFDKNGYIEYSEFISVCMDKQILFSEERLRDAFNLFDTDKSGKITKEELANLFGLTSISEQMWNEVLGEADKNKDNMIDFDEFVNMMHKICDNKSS

Usually inhibition stands for the change of the read-out against control, counted positive when it falls. Consider `COc1cccc(Nc2nc(N)c3ccccc3n2)c1`, for which the growth inhibition in experiment [1] is 47%; in experiment [4] it was 88% (active). Moreover, the inhibition in experiment [2] was 18%; in experiment [3], -2%. For the same compound, the result in experiment [5], in experiment [6], in experiment [7] and in experiment [8] was inactive.

Regarding `CN1CCC(c2nc(N)no2)C1` (stereo not drawn), the results for the growth inhibition in experiment [1] and in experiment [4] were 2% and 95% (active), respectively. Moreover, the inhibition in experiment [2] was 15%; in experiment [3], 0%. Further, the result in experiment [5], in experiment [6], in experiment [7] and in experiment [8] was inactive.

Consider `CC(=O)Nc1ccc2[nH]cc(C3CCN(CCC4CCN(C(=O)/C=C/c5ccc(Cl)c(Cl)c5)CC4)CC3)c2c1`, for which the figures for the growth inhibition in experiment [1] and in experiment [4] were 7% and 95% (active), respectively. Also, the inhibition in experiment [2] was 13%; in experiment [3], 4%. Besides, the outcome in experiment [5], in experiment [6], in experiment [7] and in experiment [8] was inactive.

For `CN(CC1CCC(NC(=O)/C=C/c2ccc(Cl)c(Cl)c2)CC1)C1CCC(c2c[nH]c3ccccc23)CC1` (stereo not drawn), the values for the growth inhibition in experiment [1] and in experiment [4] were 53% (active) and 99% (active), respectively. In addition, the inhibition was 53% (active) in experiment [2] and -3% in experiment [3]. In addition, the result in experiment [5], in experiment [6], in experiment [7] and in experiment [8] was inactive.

Regarding `O=C(COc1ccccc1)N(Cc1ccc(-c2ccc(CNC3Cc4ccccc4C3)cc2)cc1)C1CCNCC1`, the growth inhibition in experiment [1] is 8%; in experiment [4], 100% (active). The results for the inhibition in experiment [2] and in experiment [3] were 26% and -1%, respectively. In addition, the result in experiment [5], in experiment [6], in experiment [7] and in experiment [8] was inactive.

`CCc1c(C)c2ccc3c(c2oc1=O)CN(CCc1ccc(F)cc1)CO3`: the growth inhibition in experiment [1] was 85% (active); in experiment [4], 94% (active). In addition, the inhibition in experiment [2] was 0%; in experiment [3] it was -2%. Also, the result in experiment [5], in experiment [6], in experiment [7] and in experiment [8] was inactive.

With `Cc1cc(NCCc2ccccc2)nc(NC(=NCC(=O)OC(C)(C)C)Nc2ccc(C(F)(F)F)cc2)n1`, the growth inhibition in experiment [1] was 97% (active); in experiment [4], 100% (active). For the same compound, the inhibition in experiment [2] is 23%; in experiment [3], 2%. For the same compound, the outcome in experiment [5], in experiment [6], in experiment [7] and in experiment [8] was inactive.

In the case of `CN(C)C=Nc1ccc(OCCCCCCOc2ccc(N=CN(C)C)cc2)cc1`, the growth inhibition was 94% (active) in experiment [1] and 101% (active) in experiment [4]. In addition, the inhibition in experiment [2] is 26%; in experiment [3] it was 6%. Moreover, the result in experiment [5], in experiment [6], in experiment [7] and in experiment [8] was inactive.

On to `COc1ccc(NS(=O)(=O)c2cccc(C(=O)Nc3ccc(C(F)(F)F)cc3)c2)cc1N1CCN(CC(C)C)CC1`, for which the growth inhibition in experiment [1] was 4%; in experiment [4] it was 94% (active). The inhibition in experiment [2] was 5%; in experiment [3], 2%. The result in experiment [5], in experiment [6], in experiment [7] and in experiment [8] was inactive.

As to `COc1ccc2nccc(NN=Cc3ccccc3F)c2c1`, the growth inhibition was 98% (active) in experiment [1] and 103% (active) in experiment [4]. For the same compound, the inhibition in experiment [2] is 23%; in experiment [3], -2%. Moreover, the outcome in experiment [5], in experiment [6], in experiment [7] and in experiment [8] was inactive.

As for `Cc1ccc2nc(C)cc(NN=CC=Cc3ccccc3)c2c1`, the growth inhibition in experiment [1] is 28%; in experiment [4] it was 92% (active). Besides, the inhibition was 0% in experiment [2] and 4% in experiment [3]. Besides, the result in experiment [5], in experiment [6], in experiment [7] and in experiment [8] was inactive.

Turning to `Cc1cc(C2CCN(CCCCNC(=O)c3ccc(NC(=O)c4ccc(Cl)cc4)cc3)CC2)c(C)cc1OCc1nccn1C`, the values for the growth inhibition in experiment [1] and in experiment [4] were 98% (active) and 100% (active), respectively. Also, the inhibition in experiment [2] was 18%; in experiment [3] it was -2%. Besides, the result in experiment [5], in experiment [6], in experiment [7] and in experiment [8] was inactive.

Take `Oc1ccccc1CNCC12CC3CC(CC(C3)C1)C2`: the growth inhibition is 99% (active) in experiment [1] and 98% (active) in experiment [4]. For the same compound, the inhibition in experiment [2] was -4%; in experiment [3], 5%. Besides, the result in experiment [5], in experiment [6], in experiment [7] and in experiment [8] was inactive.

In the case of `CCNC(=O)N1CCc2ccc(Oc3nc(NCc4ccccc4OC)ncc3C)cc2CC1`, the results for the growth inhibition in experiment [1] and in experiment [4] were 76% (active) and 83% (active), respectively. Moreover, the inhibition in experiment [2] and in experiment [3] was -9% in each case. The result in experiment [5], in experiment [6], in experiment [7] and in experiment [8] was inactive.

As for `Cc1cc(NC(=O)Nc2ccc(Oc3ccccc3)cc2)c2ccccc2n1`, the growth inhibition in experiment [1] is 28%; in experiment [4], 91% (active). Besides, the values for the inhibition in experiment [2] and in experiment [3] were 2% and 4%, respectively. The result in experiment [5], in experiment [6], in experiment [7] and in experiment [8] was inactive.

For the compound `CC(C)(C)c1ccc2oc(=O)n(C3CCN(C(=O)c4ccc([N+](=O)[O-])o4)CC3)c2c1`, the growth inhibition in experiment [1] was 87% (active); in experiment [4], 94% (active). Further, the inhibition in experiment [2] is -8%; in experiment [3], -2%. Moreover, the outcome in experiment [5], in experiment [6], in experiment [7] and in experiment [8] was inactive.

As for `Nc1c2ccccc2nc2cc(Cl)ccc12`, the growth inhibition was 86% (active) in experiment [1] and 103% (active) in experiment [4]. For the same compound, the values for the inhibition in experiment [2] and in experiment [3] were 24% and -3%, respectively. For the same compound, the outcome in experiment [5], in experiment [6], in experiment [7] and in experiment [8] was inactive.

As to `COc1ccc(CNC2CCN(C)CC2)cc1-c1ccc(S(=O)(=O)NC2CCC2)s1`, the growth inhibition in experiment [1] was 94% (active); in experiment [4] it was 100% (active). Besides, the inhibition in experiment [2] was 32%; in experiment [3], 5%. Further, the result in experiment [5], in experiment [6], in experiment [7] and in experiment [8] was inactive.

Consider `CCCC(=O)c1cnc2c(I)cccc2c1Nc1ccccc1C`, for which the growth inhibition is 26% in experiment [1] and 90% (active) in experiment [4]. Besides, the results for the inhibition in experiment [2] and in experiment [3] were 7% and 4%, respectively. For the same compound, the result in experiment [5], in experiment [6], in experiment [7] and in experiment [8] was inactive.

Regarding `Oc1cccc2ccc(Nc3ccccn3)nc12`, the growth inhibition in experiment [1] was 93% (active); in experiment [4], 99% (active). Further, the values for the inhibition in experiment [2] and in experiment [3] were 72% (active) and 3%, respectively. The outcome in experiment [5], in experiment [6], in experiment [7] and in experiment [8] was inactive.

With `CC(C)(C)[C@@H](Nc1ccc(C#N)c2ccccc12)C(=O)NC1(Cc2ccc(O)c(Br)c2)CCCC1`, the growth inhibition in experiment [1] is 16%; in experiment [4] it was 84% (active). Also, the inhibition is 2% in experiment [2] and -2% in experiment [3]. The outcome in experiment [5], in experiment [6], in experiment [7] and in experiment [8] was inactive.

The values above are taken from PubChem BioAssay.
